Data published in PubChem BioAssay (Tox21).
Records with an inconclusive call do not appear. Entries that show only a call come without a potency. Some structures have more than one record in an assay (separate samples or runs), and their calls can disagree. The source made the active and inactive calls. Unless noted, calls come from the whole dose curve; as a rule, active = well fitted curve in the direction sought with a large enough effect in the repeat runs; inconclusive = weak or mixed curves; inactive = no such curve, though single readings can be large; an effect the other way counts as inactive or inconclusive.

Key:
[1] = qHTS assay to identify aromatase inhibitors - cell viability counter screen (AID 743084);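 note: cells stimulated with testosterone during compound exposure; nearly all actives have a fitted effect of over 55% in size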
[2] = target: Aryl hydrocarbon receptor (Homo sapiens) (UniProt P35869); test: qHTS assay to identify small molecule that activate the aryl hydrocarbon receptor (AhR) signaling pathway (AID 743085); note: nearly all actives have a fitted effect of over 15% in size; note: potency is the fitted concentration of half-maximal effect;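 for activation: HG2L7.5c1 human HepG2 liver cells with stably integrated DRE-driven firefly reporter; series mostly up to about 70 µM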
Sequence of Aryl hydrocarbon receptor (Homo sapiens) (P35869 whole entry, looked up): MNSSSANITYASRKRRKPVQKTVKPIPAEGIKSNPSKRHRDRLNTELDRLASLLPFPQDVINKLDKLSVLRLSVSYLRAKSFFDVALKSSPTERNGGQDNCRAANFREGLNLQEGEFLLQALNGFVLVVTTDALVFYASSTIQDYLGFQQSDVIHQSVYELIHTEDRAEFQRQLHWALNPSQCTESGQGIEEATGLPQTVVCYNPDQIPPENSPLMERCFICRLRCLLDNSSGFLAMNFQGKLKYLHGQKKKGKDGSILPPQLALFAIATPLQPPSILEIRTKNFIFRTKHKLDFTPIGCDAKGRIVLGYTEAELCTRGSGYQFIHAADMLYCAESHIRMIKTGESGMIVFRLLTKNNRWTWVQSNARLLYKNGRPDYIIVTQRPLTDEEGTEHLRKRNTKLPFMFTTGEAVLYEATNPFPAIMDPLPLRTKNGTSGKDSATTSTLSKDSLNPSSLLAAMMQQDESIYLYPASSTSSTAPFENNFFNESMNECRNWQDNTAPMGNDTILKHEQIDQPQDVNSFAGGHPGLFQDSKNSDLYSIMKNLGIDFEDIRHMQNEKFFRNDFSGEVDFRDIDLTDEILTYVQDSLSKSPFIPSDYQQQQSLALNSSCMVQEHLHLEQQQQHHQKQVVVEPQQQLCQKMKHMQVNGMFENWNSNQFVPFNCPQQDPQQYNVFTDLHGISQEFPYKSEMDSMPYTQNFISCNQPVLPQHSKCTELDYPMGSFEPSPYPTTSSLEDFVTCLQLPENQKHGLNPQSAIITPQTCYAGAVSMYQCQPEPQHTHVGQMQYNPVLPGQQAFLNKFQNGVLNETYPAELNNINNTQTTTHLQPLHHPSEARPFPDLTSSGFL
How it was run: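 Compounds were tested in HepG2 hepatocellular carcinoma cells harbouring a stably integrated luciferase gene under control of 20 DREs. Increased reporter signal after 24 h treatment at 37C was taken as AhR activation.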

[3] = qHTS assay to identify small molecule that activate the aryl hydrocarbon receptor (AhR) signaling pathway - cell viability counter screen (AID 743086);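 note: HepG2 liver cells carrying the AhR DRE luciferase reporter; series mostly up to about 70 µM; nearly all actives have a fitted effect of over 45% in size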
How it was run: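 HepG2-AhR-luc (HG2L7.5c1) cells, 4000/well, were preincubated 5 h at 37C, exposed to compound in qHTS format for 24 hr at 37C, then given CellTiter-Fluor for 30 min; viability was read as fluorescence in the reporter wells.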

[4] = target: Peroxisome proliferator-activated receptor gamma (Homo sapiens) (UniProt P37231); test: qHTS assay to identify small molecule agonists of the peroxisome proliferator-activated receptor gamma (PPARg) signaling pathway (AID 743094; active = well fitted activation curve with a large enough effect in the signal ratio in the repeat runs, not every such curve was filed as active; the % refers to the signal ratio)
Sequence of Peroxisome proliferator-activated receptor gamma (Homo sapiens) (P37231 whole entry, looked up): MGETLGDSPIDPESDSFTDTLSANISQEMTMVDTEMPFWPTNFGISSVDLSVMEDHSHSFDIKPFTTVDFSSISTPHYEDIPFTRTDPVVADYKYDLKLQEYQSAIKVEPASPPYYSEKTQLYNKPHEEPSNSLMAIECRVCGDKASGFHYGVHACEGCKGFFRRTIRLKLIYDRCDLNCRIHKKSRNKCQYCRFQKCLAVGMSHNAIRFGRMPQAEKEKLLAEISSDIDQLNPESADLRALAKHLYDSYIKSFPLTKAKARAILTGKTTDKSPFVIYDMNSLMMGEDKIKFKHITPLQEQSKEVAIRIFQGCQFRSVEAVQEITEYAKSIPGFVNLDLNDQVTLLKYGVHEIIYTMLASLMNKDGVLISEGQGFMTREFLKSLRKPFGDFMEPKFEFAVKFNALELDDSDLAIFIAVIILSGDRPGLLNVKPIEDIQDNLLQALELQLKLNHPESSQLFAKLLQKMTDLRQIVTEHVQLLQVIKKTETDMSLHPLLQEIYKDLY
How it was run: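 GeneBLAzer PPARg UAS-bla HEK293H cells carrying a stably integrated beta-lactamase reporter were pre-incubated 5 h at 37C, then exposed to compounds in DMSO for 17 h at 37C; LiveBLAzer B/G FRET substrate was added for 1 h at room temperature and fluorescence read.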

[5] = target: Peroxisome proliferator-activated receptor gamma (Homo sapiens) (UniProt P37231); test: qHTS assay to identify small molecule antagonists of the peroxisome proliferator-activated receptor gamma (PPARg) signaling pathway (AID 743191; calls by dose curve; note: series mostly up to about 63 µM; nearly all actives have a fitted effect of over 30% in size)
How it was run: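 GeneBLAzer PPARg UAS-bla HEK293H cells carrying a UAS-driven beta-lactamase reporter were plated at 3000 cells/well, preincubated 5 h at 37C, then given compound for 17 h at 37C; LiveBLAzer B/G FRET substrate was read after 1 h at room temperature.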

[6] = qHTS assay to identify small molecule antagonists of the peroxisome proliferator-activated receptor gamma (PPARg) signaling pathway - cell viability counter screen (AID 743194); note: nearly all actives have a fitted effect of over 55% in size
How it was run: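 PPARg-UAS-bla HEK293H cells were plated, rested 5 h at 37 C, then treated with compounds plus rosiglitazone (50 nM final) for 17 h at 37 C; viability was then read by CellTiter-Glo luminescence after 30 min at room temperature.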

[7] = qHTS assay for small molecule agonists of the antioxidant response element (ARE) signaling pathway (AID 743202; active = well fitted activation curve with a large enough effect in the signal ratio in the repeat runs, not every such curve was filed as active; the % refers to the signal ratio)
How it was run: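 Compounds delivered in DMSO to ARE-bla HepG2 cells (2,000 cells/well, pre-incubated 5 h) and left 16 h at 37 C. LiveBLAzer B/G FRET substrate then added for 2 h at RT before fluorescence reading.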

[8] = qHTS assay for small molecule agonists of the antioxidant response element (ARE) signaling pathway - cell viability counter screen (AID 743203; calls by dose curve; note: nearly all actives have a fitted effect of over 55% in size)
How it was run: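 CellSensor ARE-bla HepG2 cells, 2,000 per well, rested 5 hrs at 37C/5% CO2, then exposed to compound in DMSO for 16 hrs; viability read as CellTiter-Glo luminescence after 30 min at room temperature, in the reporter wells.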

[9] = qHTS assay for small molecule activators of the heat shock response signaling pathway - cell viability counter screen (AID 743209); note: nearly all actives have a fitted effect of over 50% in size
How it was run: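 CellSensor HSE-bla HeLa cells, plated overnight at 37 C/5% CO2, were exposed to compounds in DMSO for 5 h at 37 C. Viability was then read in the same wells by CellTiter-Glo luminescence after 30 min at room temperature.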

[10] = qHTS assay for small molecule activators of the heat shock response signaling pathway (AID 743210; active = well fitted activation curve with a large enough effect in the signal ratio in the repeat runs, with a control signal flat, not every such curve was filed as active; the % refers to the signal ratio;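 note: HeLa cells with beta-lactamase reporter driven by heat shock elements; series mostly up to about 63 µM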)
How it was run: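 Reporter gene assay: HeLa cells stably bearing an HSE-bla construct, compound treatment 5 h at 37 C, LiveBLAzer substrate 2.5 h at RT, fluorescence intensity.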

[11] = qHTS assay to identify small molecule agonists of the peroxisome proliferator-activated receptor delta (PPARd) signaling pathway - cell viability counter screen (AID 743211); note: nearly all actives have a fitted effect of over 55% in size
How it was run: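 Counter screen for cytotoxicity run in parallel with the PPARd reporter screen. Beta-lactamase reporter HEK293H cells exposed to compounds 17 h; ATP-based CellTiter-Glo luminescence quantified viability.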

[12] = target: Peroxisome proliferator-activated receptor delta (Homo sapiens) (UniProt Q03181); test: qHTS assay to identify small molecule agonists of the peroxisome proliferator-activated receptor delta (PPARd) signaling pathway (AID 743212; calls by dose curve)
Sequence of Peroxisome proliferator-activated receptor delta (Homo sapiens) (Q03181 whole entry, looked up): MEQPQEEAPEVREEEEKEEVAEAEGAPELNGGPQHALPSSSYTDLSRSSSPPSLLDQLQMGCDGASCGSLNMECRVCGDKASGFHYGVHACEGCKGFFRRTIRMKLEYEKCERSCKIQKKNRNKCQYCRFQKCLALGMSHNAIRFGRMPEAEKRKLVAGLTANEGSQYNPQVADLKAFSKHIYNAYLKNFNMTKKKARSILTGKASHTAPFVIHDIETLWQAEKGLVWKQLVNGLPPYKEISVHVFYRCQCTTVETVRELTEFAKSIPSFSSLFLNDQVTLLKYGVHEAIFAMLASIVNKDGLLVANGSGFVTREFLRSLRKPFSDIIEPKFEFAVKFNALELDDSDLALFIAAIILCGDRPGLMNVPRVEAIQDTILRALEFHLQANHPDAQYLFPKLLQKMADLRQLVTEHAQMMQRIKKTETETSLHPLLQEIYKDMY
How it was run: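 A PPARd-bla HEK293H line with beta-lactamase under an Upstream Activator Sequence is treated with compounds at 37 C. Substrate loading for 2 h at room temperature precedes the fluorescence measurement.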

[13] = qHTS assay to identify small molecule antagonists of the peroxisome proliferator-activated receptor delta (PPARd) signaling pathway - cell viability counter screen (AID 743213); note: nearly all actives have a fitted effect of over 50% in size
How it was run: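 Luminescence from CellTiter-Glo, added after the bla read and incubated 30 min at room temperature, gives viability of HEK293H PPARd-bla cells exposed to compounds for 17 h at 37 C with 300 nM L165041.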

[14] = target: Peroxisome proliferator-activated receptor delta (Homo sapiens) (UniProt Q03181); test: qHTS assay to identify small molecule antagonists of the peroxisome proliferator-activated receptor delta (PPARd) signaling pathway (AID 743215; active = well fitted inhibition curve with a large enough effect in the signal ratio in the repeat runs, not every such curve was filed as active; the % refers to the signal ratio;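 note: cells stimulated with agonist L165041 at 300 nM final during compound exposure; series mostly up to about 62 µM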)
How it was run: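 PPARd UAS-bla HEK293H cells were pre-incubated 5 h at 37 C, then given test compounds in DMSO plus agonist L165041 (300 nM final). After 17 h at 37 C, beta-lactamase FRET substrate was added; fluorescence read after 2 h at room temperature.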

[15] = target: Bile acid receptor (Homo sapiens) (UniProt Q96RI1); test: qHTS assay to identify small molecule antagonists of the farnesoid-X-receptor (FXR) signaling pathway (AID 743217; active = well fitted inhibition curve with a large enough effect in the signal ratio in the repeat runs, not every such curve was filed as active; the % refers to the signal ratio)
Sequence of Bile acid receptor (Homo sapiens) (Q96RI1 whole entry, looked up): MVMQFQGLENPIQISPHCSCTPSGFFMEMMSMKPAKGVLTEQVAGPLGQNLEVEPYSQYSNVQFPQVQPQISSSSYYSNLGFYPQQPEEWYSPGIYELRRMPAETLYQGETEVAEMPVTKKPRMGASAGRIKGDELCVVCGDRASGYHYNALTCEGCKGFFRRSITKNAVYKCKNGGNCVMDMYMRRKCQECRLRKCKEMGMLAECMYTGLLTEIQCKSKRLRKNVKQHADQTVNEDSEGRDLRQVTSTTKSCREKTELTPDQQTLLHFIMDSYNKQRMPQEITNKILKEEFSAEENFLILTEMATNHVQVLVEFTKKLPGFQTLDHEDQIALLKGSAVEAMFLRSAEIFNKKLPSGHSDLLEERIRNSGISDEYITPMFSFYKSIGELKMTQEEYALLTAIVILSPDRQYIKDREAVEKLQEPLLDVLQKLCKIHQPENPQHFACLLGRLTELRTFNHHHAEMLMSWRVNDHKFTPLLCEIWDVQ
How it was run: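 FXR-UAS-bla HEK 293T cells pre-incubated 5 h at 37 °C, then exposed to compounds with chenodeoxycholic acid (50 uM final) for 16 h at 37 °C. Beta-lactamase reporter read by LiveBLAzer B/G FRET substrate fluorescence after 2 h at room temperature.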

[16] = qHTS assay to identify small molecule agonists of the farnesoid-X-receptor (FXR) signaling pathway - cell viability counter screen (AID 743218); note: nearly all actives have a fitted effect of over 45% in size
How it was run: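 FXR-UAS-bla HEK 293T cells, plated 5 h at 37 C, were exposed to compounds for 16 h at 37 C. CellTiter-Glo was then added to the same wells as the bla readout; luminescence read after 30 min at room temperature.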

[17] = target: Bile acid receptor (Homo sapiens) (UniProt Q96RI1); test: qHTS assay to identify small molecule agonists of the farnesoid-X-receptor (FXR) signaling pathway (AID 743220; active = well fitted activation curve with a large enough effect in the signal ratio in the repeat runs, not every such curve was filed as active; the % refers to the signal ratio)
How it was run: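 Beta-lactamase reporter under UAS control in GeneBLAzer FXR HEK 293T cells (5000/well) measured with LiveBLAzer FRET substrate after 2 h at room temperature. Compound exposure lasted 16 h at 37C.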

[18] = qHTS assay to identify small molecule antagonists of the farnesoid-X-receptor (FXR) signaling pathway - cell viability counter screen (AID 743221; active = well fitted cell-killing curve with a large enough effect in the repeat runs, not every such curve was filed as active; note: nearly all actives have a fitted effect of over 50% in size)
How it was run: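 Multiplexed counter screen: viability of FXR-bla HEK 293T cells under agonist stimulation by chenodeoxycholic acid (50 uM, final) and test compound for 16 h at 37 C, measured by CellTiter-Glo luminescence in the reporter wells.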

[19] = target: Vitamin D3 receptor (Homo sapiens) (UniProt P11473); test: qHTS assay to identify small molecule agonists of the vitamin D receptor (VDR) signaling pathway (AID 743222; calls by dose curve)
Sequence of Vitamin D3 receptor (Homo sapiens) (P11473 whole entry, looked up): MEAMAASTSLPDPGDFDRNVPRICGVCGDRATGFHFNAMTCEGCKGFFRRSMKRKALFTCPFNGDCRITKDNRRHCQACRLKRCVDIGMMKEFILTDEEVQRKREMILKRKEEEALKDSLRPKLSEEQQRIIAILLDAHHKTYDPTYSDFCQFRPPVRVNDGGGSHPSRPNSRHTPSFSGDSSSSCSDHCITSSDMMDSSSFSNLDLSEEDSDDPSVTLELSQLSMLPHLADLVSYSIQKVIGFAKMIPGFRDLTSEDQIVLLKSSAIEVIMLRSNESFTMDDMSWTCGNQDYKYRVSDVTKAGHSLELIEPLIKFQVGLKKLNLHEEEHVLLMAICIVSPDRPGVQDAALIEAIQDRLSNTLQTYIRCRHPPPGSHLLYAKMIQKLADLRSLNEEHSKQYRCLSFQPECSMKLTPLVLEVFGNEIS
How it was run: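 VDR-bla cells were plated 4 h at 37C/5% CO2, then exposed to compounds in DMSO for 16 h. After LiveBLAzer B/G FRET substrate addition and 2 h at room temperature, beta-lactamase reporter fluorescence was read.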

[20] = target: Vitamin D3 receptor (Homo sapiens) (UniProt P11473); test: qHTS assay to identify small molecule antagonists of the vitamin D receptor (VDR) signaling pathway (AID 743223; active = well fitted inhibition curve with a large enough effect in the signal ratio in the repeat runs, not every such curve was filed as active; the % refers to the signal ratio)
How it was run: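 Cells carrying a VDR-driven beta-lactamase reporter (VDR-bla) were co-treated with compound and 3 nM final 1alpha,25-dihydroxyvitamin D3 for 16 h at 37C; reporter activity was measured as FRET substrate fluorescence after 2 h at room temperature.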

Row | Compound | Potency [1] | Potency [2] | outcome [3] | outcome [4] | outcome [5] | outcome [6] | Potency [7] | outcome [8] | outcome [9] | Potency [10] | outcome [11] | outcome [12] | outcome [13] | Potency [14] | outcome [15] | Potency [16] | outcome [17] | Potency [18] | outcome [19] | outcome [20]
1 | O=C=NCCCCCCN=C=O | inactive | inactive | inactive | inactive | inactive | inactive | inactive | inactive | inactive | inactive | inactive | inactive | inactive | inactive | inactive | inactive | inactive | inactive | inactive | inactive
2 | CN(C)CCOCCN(C)C | inactive | 62.3 µM (active) and inactive | inactive | inactive | inactive | inactive | inactive | inactive | inactive | inactive | inactive | inactive |  | inactive | inactive | inactive | inactive | inactive | inactive | inactive
3 | CCCCCCCCCCCCS | inactive | inactive | inactive | inactive | inactive | inactive | inactive | inactive | inactive | inactive | inactive | inactive |  | inactive |  | inactive |  | inactive | inactive | inactive
4 | O=c1[nH]nnc2ccccc12 | inactive | inactive | inactive | inactive | inactive | inactive | inactive | inactive | inactive | inactive | inactive |  | inactive | inactive | inactive | inactive | inactive | inactive | inactive | inactive
5 | C=C(C)C(=O)O[C@H]1C[C@@H]2CC[C@@]1(C)C2(C)C | inactive | inactive | inactive | inactive | inactive | inactive | inactive | inactive | inactive | inactive | inactive | inactive |  | inactive |  | inactive |  | inactive | inactive | inactive
6 | CC(=O)Nc1ccccc1 | inactive | inactive | inactive | inactive | inactive | inactive | inactive | inactive | inactive | inactive | inactive |  | inactive | inactive | inactive | inactive | inactive | inactive | inactive | 
7 | CCCCCC(N)=O | inactive | inactive | inactive | inactive | inactive | inactive | inactive | inactive | inactive | inactive | inactive | inactive | inactive | inactive |  | inactive |  | inactive | inactive | inactive
8 | C[Si](O[Si](C)(C)C)O[Si](C)(C)C | inactive | inactive | inactive | inactive | inactive | inactive | inactive | inactive | inactive | inactive | inactive | inactive | inactive | inactive | inactive | inactive | inactive | inactive | inactive | inactive
